Test results published in PMC3218832.

Tests used:
Assay in all cases: protein binding microarray; high values mean tight binding
Settings in all cases: dsDNA, one strand shown
RELARELA (p65 homodimer) = RELARELA (p65 homodimer) (Homo sapiens, UniProt Q04206 1-307)
p50p50 homodimer = p50p50 homodimer (Homo sapiens, UniProt P19838 7-356)
p52p52 homodimer = target: T1, p52p52 homodimer (Homo sapiens, UniProt Q00653 4-332)
T1 sequence: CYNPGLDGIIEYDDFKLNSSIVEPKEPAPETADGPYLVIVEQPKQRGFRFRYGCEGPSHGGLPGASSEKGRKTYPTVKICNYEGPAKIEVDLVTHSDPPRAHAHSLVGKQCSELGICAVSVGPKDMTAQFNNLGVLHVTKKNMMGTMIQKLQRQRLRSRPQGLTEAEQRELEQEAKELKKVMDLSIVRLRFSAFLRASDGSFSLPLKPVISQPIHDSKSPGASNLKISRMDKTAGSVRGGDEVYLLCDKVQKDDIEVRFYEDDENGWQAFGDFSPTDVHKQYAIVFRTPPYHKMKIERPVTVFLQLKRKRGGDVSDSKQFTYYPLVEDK

[1] = target: RELA (p65) subunit of heterodimer;p50 subunit (Homo sapiens;Homo sapiens, UniProt Q04206;P19838 1-307;7-356)
Chain of RELA (p65) subunit of heterodimer;p50 subunit (Q04206 1-307, chain 1 of 2): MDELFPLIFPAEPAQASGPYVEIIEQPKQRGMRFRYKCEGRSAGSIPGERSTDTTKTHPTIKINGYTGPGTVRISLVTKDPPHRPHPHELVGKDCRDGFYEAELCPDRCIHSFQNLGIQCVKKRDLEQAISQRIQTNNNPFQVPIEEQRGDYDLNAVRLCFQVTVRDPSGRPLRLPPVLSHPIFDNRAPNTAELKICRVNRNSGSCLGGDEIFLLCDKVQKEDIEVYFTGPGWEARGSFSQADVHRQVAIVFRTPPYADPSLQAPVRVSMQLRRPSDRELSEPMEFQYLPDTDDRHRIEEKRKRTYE
Chain of RELA (p65) subunit of heterodimer;p50 subunit (P19838 7-356, chain 2 of 2): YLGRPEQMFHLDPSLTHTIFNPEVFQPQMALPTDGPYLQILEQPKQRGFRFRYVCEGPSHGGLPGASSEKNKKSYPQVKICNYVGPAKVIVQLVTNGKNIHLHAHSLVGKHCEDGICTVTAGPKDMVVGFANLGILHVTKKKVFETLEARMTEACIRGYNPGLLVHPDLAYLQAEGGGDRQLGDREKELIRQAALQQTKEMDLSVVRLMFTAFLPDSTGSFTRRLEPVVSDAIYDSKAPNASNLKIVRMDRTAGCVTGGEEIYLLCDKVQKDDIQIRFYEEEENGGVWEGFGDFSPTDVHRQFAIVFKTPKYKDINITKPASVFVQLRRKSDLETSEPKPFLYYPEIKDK

[2] = target: RELA (p65) subunit of heterodimer;p52 subunit (Homo sapiens;Homo sapiens, UniProt Q04206;Q00653 1-307;4-332)
RELB subunit;p50 subunit = RELB subunit;p50 subunit (Homo sapiens;Homo sapiens, UniProt Q01201;P19838 120-401;7-356)
RELB subunit;p52 subunit = target: T2, RELB subunit;p52 subunit (Homo sapiens;Homo sapiens, UniProt Q01201;Q00653 120-401;4-332)
T2 sequence 1: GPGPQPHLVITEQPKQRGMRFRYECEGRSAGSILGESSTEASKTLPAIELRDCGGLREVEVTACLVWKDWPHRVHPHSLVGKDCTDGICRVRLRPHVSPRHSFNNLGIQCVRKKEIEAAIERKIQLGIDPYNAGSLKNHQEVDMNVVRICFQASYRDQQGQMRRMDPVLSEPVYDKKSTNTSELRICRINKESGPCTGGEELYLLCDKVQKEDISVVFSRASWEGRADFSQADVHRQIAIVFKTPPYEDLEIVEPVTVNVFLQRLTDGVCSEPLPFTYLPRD
T2 sequence 2: T1 sequence

[3] = target: C-Rel subunit;p50 subunit (Homo sapiens;Homo sapiens, UniProt Q04864;P19838 1-285;7-356)
[4] = target: T3, C-Rel subunit;p52 subunit (Homo sapiens;Homo sapiens, UniProt Q04864;Q00653 1-285;4-332)
T3 sequence 1: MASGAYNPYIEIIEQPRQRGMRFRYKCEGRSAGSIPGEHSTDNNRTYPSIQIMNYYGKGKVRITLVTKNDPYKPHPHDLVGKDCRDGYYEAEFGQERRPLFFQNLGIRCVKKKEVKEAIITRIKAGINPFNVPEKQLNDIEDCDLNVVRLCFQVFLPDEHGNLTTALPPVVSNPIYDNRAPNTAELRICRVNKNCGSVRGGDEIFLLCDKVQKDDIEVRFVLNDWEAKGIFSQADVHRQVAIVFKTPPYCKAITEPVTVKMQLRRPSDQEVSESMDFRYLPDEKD
T3 sequence 2: T1 sequence

Chain of RELARELA (p65 homodimer) (Q04206 1-307): as the sequence (Q04206 1-307, chain 1 of 2) above
Chain of p50p50 homodimer (P19838 7-356): as the sequence (P19838 7-356, chain 2 of 2) above

Row | Sequence | binding signal (RELARELA (p65 homodimer)) [z-score] | binding signal (p50p50 homodimer) [z-score] | binding signal (p52p52 homodimer) [z-score] | binding signal [1] [z-score] | binding signal [2] [z-score] | binding signal (RELB subunit;p50 subunit) [z-score] | binding signal (RELB subunit;p52 subunit) [z-score] | binding signal [3] [z-score] | binding signal [4] [z-score]
1 | GAGTTGTTCCC | 0.34 | -0.415 | -0.231 | -0.188 | -0.206 | -0.327 | -0.463 | -0.00411 | -0.104
2 | GGGGTACTCCT | 0.917 | 0.595 | 0.756 | 0.47 | 0.851 | 0.471 | 0.712 | 0.395 | 0.674
3 | GAAAATATCCT | -0.0981 | -1.17 | -0.53 | -0.742 | -0.608 | -1.05 | -0.797 | -0.995 | -0.675
4 | AGATTCCTCCC | 0.213 | -0.426 | -0.138 | -0.135 | -0.146 | -0.305 | -0.191 | 0.176 | -0.118
5 | CGATAAGCCCC | -0.417 | 0.756 | 0.22 | 0.383 | 0.238 | 0.334 | 0.409 | 0.25 | 0.31
6 | CAGTGACCCCT | -0.538 | -0.115 | -0.0283 | -0.321 | -0.373 | -0.303 | -0.116 | -0.672 | -0.427
7 | CGGATGGTCCC | 0.128 | -0.139 | -0.00887 | 0.132 | 0.027 | -0.0363 | -0.117 | 0.0204 | 0.154
8 | GAGTGCTTCCC | 0.545 | -0.398 | -0.0563 | -0.232 | -0.157 | -0.589 | -0.383 | -0.23 | 0.0743
9 | GGATAGTCCCT | 1 | 1.18 | 1.57 | 1.47 | 1.43 | 0.994 | 1.65 | 1.15 | 1.82
10 | AAAAATCCCCT | 2.27 | 1.6 | 3.18 | 2.55 | 2.84 | 3.22 | 2.88 | 2.19 | 3.19
11 | GAAGGTGCCCT | -0.528 | -0.946 | -0.486 | -0.722 | -0.698 | -0.821 | -0.597 | -1.15 | -0.907
12 | CGAAAGGCCCT | -0.835 | -0.751 | -0.447 | -0.366 | -0.217 | -0.417 | -0.6 | -0.822 | -0.62
13 | CAAGTGGCCCT | -1.09 | -1.71 | -0.67 | -0.961 | -0.801 | -0.596 | -0.32 | -1.14 | -0.793
14 | GAATGCCTCCT | -0.0578 | -1.27 | -0.691 | -0.691 | -0.961 | -1.06 | -1.25 | -1.51 | -0.845
15 | GAGTGCCCCCT | -0.00724 | 1.11 | 0.614 | 0.954 | 0.871 | 0.913 | 1.16 | 0.836 | 0.745
16 | CAGAGATTCCT | 0.143 | -1.43 | -0.492 | -0.806 | -0.992 | -1.16 | -1 | -0.64 | -0.606

Row | Sequence | binding signal (RELARELA (p65 homodimer)) [z-score] | binding signal (p50p50 homodimer) [z-score] | binding signal (p52p52 homodimer) [z-score] | binding signal [1] [z-score] | binding signal [2] [z-score] | binding signal (RELB subunit;p50 subunit) [z-score] | binding signal (RELB subunit;p52 subunit) [z-score] | binding signal [3] [z-score] | binding signal [4] [z-score]
17 | CAATGACTCCT | -0.344 | -1.02 | -0.692 | -1.08 | -1.05 | -1.12 | -0.995 | -1.33 | -1.13
18 | CAGGAGGTCCT | 0.426 | -1.52 | -0.389 | -0.781 | -0.822 | -0.523 | -0.466 | -0.953 | -0.415
19 | AAAGGAGTCCC | 0.141 | 0.939 | 0.569 | 0.732 | 0.431 | 0.907 | 0.607 | 0.81 | 0.405
20 | AGATTTATCCC | -0.076 | -0.338 | -0.0792 | -0.321 | -0.11 | -0.291 | -0.135 | 0.062 | -0.0889
21 | GGGGGCCTCCC | 0.3 | 0.557 | 2.41 | 1.24 | 1.91 | 1.21 | 1.09 | 1 | 1.46
22 | GAATTAGTCCT | 0.155 | -1.6 | -0.565 | -0.821 | -0.862 | -0.954 | -0.767 | -0.711 | -0.848
23 | GGAGAAGTCCT | 0.391 | -0.831 | -0.506 | -0.525 | -0.585 | -0.798 | -0.864 | -0.433 | -0.307
24 | GAGGTTGCCCT | -0.221 | -1.5 | -0.704 | -0.605 | -0.676 | -0.817 | -0.624 | -0.77 | -0.503
25 | CAGAGCACCCT | -0.924 | -0.392 | -0.306 | -0.624 | -0.75 | -0.474 | -0.444 | -1.15 | -0.736
26 | GGAATCGTCCC | 0.862 | 0.42 | 0.582 | 0.504 | 0.591 | 0.29 | 0.267 | 0.649 | 0.392
27 | AAAGGGTTCCT | -0.817 | -1.23 | -0.468 | -0.866 | -0.749 | -1.03 | -0.714 | -0.957 | -0.558
28 | CGGTTTTTCCC | 3.71 | 0.935 | 2.66 | 1.81 | 1.88 | 1.05 | 1.78 | 1.57 | 2.3
29 | AGAGTATTCCC | 1.05 | 0.224 | 0.305 | 0.534 | 0.292 | 0.0188 | 0.0238 | 0.73 | 0.396
30 | CGGGGGTCCCT | 0.00646 | 1.14 | 0.985 | 0.963 | 1.07 | 1.06 | 1.23 | 0.761 | 0.926
31 | AAATGCCCCCC | 0.508 | 1.24 | 0.957 | 1.43 | 1.32 | 1.4 | 1.57 | 1.28 | 0.954
